# Shown are actives, neighbours in structure and some others; about 7.3% of the full set was active somewhere.
# KinaseGlo FLuc = blocks Kinase-Glo luciferase, a counter-screen artifact; Q27757; Kinase-Glo luciferase, ATP luminescence, 8 min; Potency, µM (doses to about 38.3 µM), for the others: at the top dose activity change, negative = inhibition, most hits filed as inhibitors; hit rate 0.28% among 200,000; note: % is set by controls: 0 for no effect and ±100 for the full control effect; nearly all actives have a fitted effect of over 60% in size
#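 Compound is pinned into ATP-containing buffer (10 uM ATP, imidazole pH 7.2, 7 mM MgCl2). Kinase-Glo luciferase reagent is then added. Light output is recorded following an 8-min room-temperature incubation.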
# FLuc counter = firefly luciferase modulation, counter-screen for miR-21 project; hit rate 6.9% among 360,000; Potency, µM (top dose mostly 57.5 µM), for the others: at the top dose activity change, negative = inhibition, most hits filed as inhibitors; purified FLuc, Km substrates, luminescence inhibition;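 note: plate controls were vehicle for no effect and reference inhibitor for full effect; nearly all actives have a fitted effect of over 55% in size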
# Target sequence (P08659 whole entry, looked up): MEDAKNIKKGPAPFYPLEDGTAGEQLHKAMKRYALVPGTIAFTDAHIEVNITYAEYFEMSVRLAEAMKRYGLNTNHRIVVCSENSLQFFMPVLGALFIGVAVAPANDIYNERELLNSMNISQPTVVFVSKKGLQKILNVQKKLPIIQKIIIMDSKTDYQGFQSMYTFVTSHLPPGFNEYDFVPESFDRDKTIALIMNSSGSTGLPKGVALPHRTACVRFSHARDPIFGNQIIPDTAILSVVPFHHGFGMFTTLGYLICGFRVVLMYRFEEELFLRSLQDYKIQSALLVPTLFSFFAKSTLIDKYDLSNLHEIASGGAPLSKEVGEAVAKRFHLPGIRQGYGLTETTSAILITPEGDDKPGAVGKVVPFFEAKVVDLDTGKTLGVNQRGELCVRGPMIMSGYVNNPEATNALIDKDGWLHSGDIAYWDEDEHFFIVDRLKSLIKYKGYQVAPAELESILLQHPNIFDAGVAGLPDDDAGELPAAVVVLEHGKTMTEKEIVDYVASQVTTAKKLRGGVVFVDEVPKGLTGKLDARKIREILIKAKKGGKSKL
#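 Biochemical qHTS of compounds, final roughly 60 µM downward over six points, against 10 nM purified firefly luciferase using Km concentrations of substrates (10 uM D-luciferin, 10 uM ATP) in Tris acetate pH 7.5 buffer; luminescence output.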
# Rab9 prom act = activates the Rab9 promoter | Huh7 Rab9 promoter-luciferase reporter, luminescence, 24 h | Potency, µM (top dose mostly 9.22 µM), without a hit: top-dose activation, negative = inhibition, usual class: activators | hit rate 2.8% among 320,000 | AID 485297; note: % of control where 0% means no effect; nearly all actives have a fitted effect of over 60% in size
#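 Huh7 cells stably carrying a Rab9 promoter-luciferase reporter, 1500 cells per well in OP-MEM I with 10% FBS, treated with compound 24 hours at 37C. Luciferase activity read by luminescence after 10 minutes with Amplite reagent.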
# SMN2 splice enh = increases expression of the SMN2 splice variant; AID 1458; Potency, µM (highest dose often 46.1 µM), without a hit: top-dose activity change, positive = activation, most hits filed as activators; hit rate 2.8% among 210,000; HEK293 SMN2-luciferase splicing reporter, luminescence, 30-36 h; note: % of control where 0% means no effect; nearly all actives have a fitted effect of over 55% in size
#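 HEK293 cells carry an SMN2 minigene-luciferase reporter in which exon 7 inclusion puts luciferase in frame. Cells were seeded at 2000 cells/well, attached for 10-12 hours, then exposed to compounds for 30-36 hours at 37C before ONE-Glo luminescence.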
# ELG1 genotoxic = inducers of genotoxicity in HEK293T ELG1-luciferase cells | HEK293T ELG1-luciferase reporter, luminescence, 16 h | Potency, µM (top dose mostly 46 µM), inactives show at the top dose activity change, positive = activation, most hits filed as activators | hit rate 1.3% among 330,000; note: % of control where 0% means no effect; nearly all actives have a fitted effect of over 60% in size
#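 16 hr compound incubation (37 °C, 5% CO2) of HEK293T cells carrying luciferase-tagged ELG1; luciferase then measured by ONE-Glo luminescence after 30 min at RT.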
# NPC1 promoter act = activators of NPC1 promoter. Potency, µM (doses to about 9.22 µM), without a hit: at the highest dose activation, actives largely listed as activators. hit rate 2.4% among 320,000. Huh7 NPC1 promoter luciferase reporter, 24 h; note: % of control where 0% means no effect; nearly all actives have a fitted effect of over 60% in size
#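 Quantitative HTS used a cell-based reporter: Huh7 cells stably bearing the NPC1 promoter upstream of luciferase were treated with compounds for 24 h, and promoter activation was read as luminescence.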
# Numbers without * were called inactive; ? = inconclusive; . = no result given; [ ] = remark or other dose. Calls come from the whole dose curve; as a rule, active = well fitted curve in the direction sought with a large enough effect; inconclusive = small, poorly fitted or top-dose-only effect, or another doubt; inactive = no such curve, though single readings can be large; an effect the other way counts as inactive or inconclusive. Potency is the fitted concentration of half-maximal effect.
SMILES,KinaseGlo FLuc,FLuc counter,Rab9 prom act,SMN2 splice enh,ELG1 genotoxic,NPC1 promoter act
O=C(NCc1ccccc1Cl)c1cc2ccccc2o1,.,?,.,3.8%,.,.
CCOC(=O)c1c(C)[nH]c(C(=O)CSc2nc3ccccc3o2)c1C,-2.5%,8.6%,-1.9%,0.316µM*,5.5%,-5.2%
O=C(N/N=C/c1cccnc1)c1cccc(NC(=O)c2ccc(Cl)cc2)c1,.,0.0%,-1.8%,.,3.4%,0.6%
Cn1c(=O)c2c(ncn2CN2CCN(Cn3cnc4c3c(=O)n(C)c(=O)n4C)CC2)n(C)c1=O,-3.3%[7.66 µM],.,.,-0.1%[9.22 µM],.,.
CC1CCN(c2ccc(-c3cccc(NC(=O)C(F)(F)F)c3)nn2)CC1,.,0.239µM*,0.316µM*,.,0.13µM*,?
Cc1cccc(NC(=O)Nc2ccc(F)cc2)n1,.,8.49µM*,?,-3.6%,11.5%,?
COCCNC(=O)c1cc(-c2cccc(OC)c2)on1,-7.8%,12µM*,3.16µM*,11.2µM*,?,3.55µM*
COc1ccc(N2CCN(c3ncccc3-c3nc(-c4ccccc4C)no3)CC2)cc1,.,15.1µM*,.,.,.,.
COC(=O)c1ccc(C2C=C(c3ccc(Cl)cc3)Nc3nc4ccccc4n32)cc1 (stereo not drawn),.,6.75µM*,.,.,.,.
Cc1c2ccccc2c(C)c2c1ccc1ccccc12,.,13.5µM*,?,3.0%,18.3µM*,21.9%
Cc1cc(C(=O)CSc2nnc(-c3ccco3)o2)c(C)n1-c1ccc2c(c1)OCCO2,12.2%,-15.5%,-10.1%,-71.3%,-1.2%,-3.2%
COc1ccc(C)c2sc(NC(=O)c3ccc(S(=O)(=O)N4CCCCC4)cc3)nc12,.,-2.7%,.,.,.,.
N/C(=N\OC(=O)COc1ccc(Cl)cc1Br)c1cccnc1,-1.5%,2.69µM*,3.98µM*,-1.5%,-11.4%,3.16µM*
Clc1ccc(-c2cn3cc(Cl)ccc3n2)cc1,.,0.269µM*,0.794µM*,.,1.3µM*,3.55µM*
O=C(CSc1nc(-c2ccc(Cl)cc2)cs1)Nc1cccc([N+](=O)[O-])c1,0.8%,9.53µM*,-6.5%,-59.7%,1.3%,1.8%
COC(=O)C(C)NC(=O)N1CCN(c2nnc(C)c3c(C)n(-c4ccc(Cl)cc4)nc23)CC1 (stereo not drawn),.,-0.5%,.,.,.,.
CCOC(=O)c1c(NC(=O)c2cc(C)oc2C)sc(C(=O)Nc2ccc(Cl)cc2)c1C,-2.5%,16.9µM*,29.0%,-2.0%,14.5%,23.4%
Cc1ccccc1NC(=O)c1cc2ccccc2o1,.,8.49µM*,?,.,7.3µM*,3.98µM*
CC(=O)c1ccc(S(=O)(=O)Nc2cccc(-c3cn4c(n3)SCC4)c2)cc1,1.0%,-15.5%,5.0%,-40.1%,-5.9%,2.5%
Cc1ccsc1CCN1C(=O)N(c2ccccc2)C(=O)C1CC(=O)Nc1ccc(Cl)cc1 (stereo not drawn),.,-13.6%,.,0.2%,.,.
CC(=O)N(\C=C/C=C/C=C1\Sc2ccccc2C1=O)c1ccccc1,-13.5%,7.57µM*,6.9%,-58.2%,-4.7%,-1.5%
CCc1ccc(N2Cc3ccccc3C2)cc1,.,6.01µM*,3.55µM*,.,?,2.82µM*
Cc1cc(NC(=O)CSc2nc(-c3ccc(Cl)cc3)cs2)no1,4.5%,-0.2%,-0.7%,-3.7%,0.4%,0.3%
Cc1cc[n+](CC(=O)c2cc3ccccc3oc2=O)cc1,1.4%,23.9µM*,24.6%,-2.0%,14.7%,1.3%
O=C(Nc1cccc(C(=O)Nc2cccc(Br)c2)c1)c1ccccc1,.,?,15.0%,.,-1.7%,-2.4%
SMILES,KinaseGlo FLuc,FLuc counter,Rab9 prom act,SMN2 splice enh,ELG1 genotoxic,NPC1 promoter act
O=C(Nc1c(Cl)cccc1Cl)c1cccc2c1C(=O)N(C1CCCCC1)C2,.,-0.2%,.,6.6%,.,.
CNCCCCc1cnc(C)c2[nH]c3ccccc3c12,0.5%,.,.,-41.7%,.,.
C/C(=N\NC(=O)c1ccn[nH]1)c1cn(C)nc1C,-27.3%,12µM*,?,11.2µM*,?,?
Cc1ccc(OCc2ccc(C(=O)Nc3nccs3)o2)cc1,-0.4%,16.9µM*,15.9%,9.8%,3.1%,25.8%
CCN1CCc2nc3sc(C(=O)c4ccc(F)cc4)c(N)c3cc2C1,.,-1.8%,.,.,.,.
Nc1ccccc1C#CC(=O)c1ccccc1,.,6.01µM*,-2.4%,.,-1.2%,-0.5%
COc1cc2c(C#N)c(N3CCN(c4ccccc4OC)CC3)nc(N)c2c(N)n1,-0.5%,23.9µM*,-7.8%,-20.8%,-9.5%,-0.3%
O=C(O)CN(CC(=O)O)c1ccccc1,-1.0%[7.66 µM],.,.,-5.4%[9.22 µM],.,.
CCCn1c(=O)n(-c2ccccc2Cl)c(=O)c2sc3ccccc3c21,.,-3.8%,.,-14.2%,.,.
COc1ccc2c(c1)OCc1c-2oc2cc(OC)ccc12,-2.3%,.,.,12.6µM*,.,.
COc1ccc(NC2=C(Cl)C(=O)N(CCc3ccccc3)C2=O)cc1,0.3%,2.69µM*,0.0%,15.8µM*,7.9%,6.0%
Clc1ccc(/C(Cc2nc3ccccc3[nH]2)=N\Nc2ccccc2)cc1,.,13.5µM*,2.82µM*,.,?,3.55µM*
COc1ccc(C(=O)Nc2ccc3ccccc3c2)cc1OC,.,9.53µM*,?,.,?,2.82µM*
CCc1ccc(NC(=O)c2sc3nc(C)c(Cl)c(C)c3c2NC(=O)c2ccccc2)cc1,.,1.2%,.,8.7%,.,.
Cc1ccccc1C(=O)Nc1cccc(-c2cn3ccccc3n2)c1,0.4%,6.75µM*,0.9%,-3.8%,-18.1%,0.1%
CCC(C(=O)Nc1ccccc1C(=O)OC)n1nc(C)c2c(C)n(-c3ccc(C)cc3)nc2c1=O (stereo not drawn),.,-16.7%,.,.,.,.
COc1ccc(-c2nc(C)c(C(C)=O)n2O)cc1OC,-10.2%,?,2.8%,22.5%,3.7%,6.1%
COC(=O)/C=C1/SC(=NC(=O)c2ccc(OC)cc2)NC1=O,.,26.9µM*,0.8%,.,2.6%,0.3%
O=C(NCCc1c[nH]c2ccccc12)c1ccc(F)cc1F,.,12µM*,?,.,?,?
COc1cccc(-c2cc(C(=O)Nc3ccncc3)c3ccccc3n2)c1,.,16.9µM*,-2.4%,.,-12.7%,-1.0%
Cc1nnc(SCC(=O)Nc2ccc3c(c2)OCCO3)n1N,-2.6%,-11.2%,-0.8%,16.7%,-4.2%,-4.8%
COc1ccccc1CNc1cc(C)nc2nc(-c3ccc(C)cc3)nn12,.,6.01µM*,.,.,.,.
O=C(O)COc1ccc(NC(=O)c2ccc3c(c2)C(=O)N(Cc2ccccc2)C3=O)cc1,.,16.9µM*,-4.7%,.,-0.7%,-1.3%
COc1ccc(-c2cc(C(=O)N3CCCCC3)c3ccccc3n2)cc1,.,5.36µM*,16.6%,.,1.5%,15.8%
